Measurements as given in PMC7862700, “An all-to-all approach to the identification of sequence-specific readers for epigenetic DNA modifications on cytosine”.

The sequences below were run against T1, ETV2 (Homo sapiens, UniProt O00321 1-342) (assay: DAPPL (digital affinity profiling via proximity ligation, sequencing); 10 mM Tris-HCl pH 7.5, 50 mM NaCl, 1 mM DTT, 4% glycerol, room temperature, 30 min; GST-TFs on glutathione beads, 16-mer random dsDNA library, 0.1% formaldehyde crosslink after washing; high values mean tight binding). Conditions: protein: recombinant; tags: N-terminal GST; dsDNA, one strand shown.
T1 sequence: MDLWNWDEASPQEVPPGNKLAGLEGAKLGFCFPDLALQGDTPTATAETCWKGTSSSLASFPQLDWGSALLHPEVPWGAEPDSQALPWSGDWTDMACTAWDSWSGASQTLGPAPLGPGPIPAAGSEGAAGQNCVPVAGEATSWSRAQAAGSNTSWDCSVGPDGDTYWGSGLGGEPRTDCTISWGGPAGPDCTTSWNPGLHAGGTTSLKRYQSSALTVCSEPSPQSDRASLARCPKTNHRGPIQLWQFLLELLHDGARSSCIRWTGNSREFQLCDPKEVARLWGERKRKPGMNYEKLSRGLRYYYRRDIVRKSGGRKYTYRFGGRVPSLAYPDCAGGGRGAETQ
In short: (§1)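 Human transcription factors were made in yeast as GST fusions, captured on glutathione beads and barcoded with DNA. With a tag-only sample included, the pool was incubated with 200 nmole of a random double-stranded 16-mer DNA library in Tris/NaCl/DTT/glycerol buffer at room temperature for 30 min, then crosslinked with 0.1% formaldehyde after washing, ligated by proximity, amplified and sequenced. For binding signal, each hexamer's read frequency for a factor is divided by its frequency for the tag-only sample.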

Sequence	binding signal
TCATGC	1.31 fold enrichment (6-mer frequency, TF over GST control)
AAACGG	1.22 fold enrichment (6-mer frequency, TF over GST control)
CCTGTA	1.21 fold enrichment (6-mer frequency, TF over GST control)
TACAGG	1.15 fold enrichment (6-mer frequency, TF over GST control)
ACCGCC	1.13 fold enrichment (6-mer frequency, TF over GST control)
ATCACA	1.25 fold enrichment (6-mer frequency, TF over GST control)
CCTACC	1.38 fold enrichment (6-mer frequency, TF over GST control)
TGCTGA	1.15 fold enrichment (6-mer frequency, TF over GST control)
TGCAAT	1.04 fold enrichment (6-mer frequency, TF over GST control)
TGTATA	1.04 fold enrichment (6-mer frequency, TF over GST control)
AAAGGG	1.05 fold enrichment (6-mer frequency, TF over GST control)
GCCTCC	1.29 fold enrichment (6-mer frequency, TF over GST control)
GATATC	1.51 fold enrichment (6-mer frequency, TF over GST control)
TACCCA	1.12 fold enrichment (6-mer frequency, TF over GST control)
CTGACC	1.46 fold enrichment (6-mer frequency, TF over GST control)
CCATCA	1.11 fold enrichment (6-mer frequency, TF over GST control)
TACGTC	1.02 fold enrichment (6-mer frequency, TF over GST control)
ATACGT	1.04 fold enrichment (6-mer frequency, TF over GST control)
GGATAT	1.55 fold enrichment (6-mer frequency, TF over GST control)
GGTCTA	1.06 fold enrichment (6-mer frequency, TF over GST control)

These sequences were tested against T2, ELF3 (Homo sapiens, UniProt P78545 1-371) in the same assay as above. Conditions: protein: recombinant; tags: N-terminal GST; dsDNA, one strand shown.
T2 sequence: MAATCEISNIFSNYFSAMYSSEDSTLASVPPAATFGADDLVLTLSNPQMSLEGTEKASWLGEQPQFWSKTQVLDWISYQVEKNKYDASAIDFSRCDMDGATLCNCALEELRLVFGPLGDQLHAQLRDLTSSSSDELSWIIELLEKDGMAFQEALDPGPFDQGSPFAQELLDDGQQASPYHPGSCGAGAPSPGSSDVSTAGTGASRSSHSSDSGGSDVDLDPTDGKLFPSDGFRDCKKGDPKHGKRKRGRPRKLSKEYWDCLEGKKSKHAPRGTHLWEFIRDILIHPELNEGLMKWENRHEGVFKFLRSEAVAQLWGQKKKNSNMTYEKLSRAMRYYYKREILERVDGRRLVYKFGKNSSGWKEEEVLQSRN
In short: as §1

Sequence	binding signal
TACCGC	1.23 fold enrichment (6-mer frequency, TF over GST control)
TGCATA	1.03 fold enrichment (6-mer frequency, TF over GST control)
AAGTCA	1.21 fold enrichment (6-mer frequency, TF over GST control)
CGCTCA	1.16 fold enrichment (6-mer frequency, TF over GST control)
TCACCC	1.16 fold enrichment (6-mer frequency, TF over GST control)
CTCAGT	1.35 fold enrichment (6-mer frequency, TF over GST control)
CCTCGG	1.3 fold enrichment (6-mer frequency, TF over GST control)
TGATGT	1.21 fold enrichment (6-mer frequency, TF over GST control)
TCCGTT	1.35 fold enrichment (6-mer frequency, TF over GST control)
CGGTTT	1.24 fold enrichment (6-mer frequency, TF over GST control)
CTACGT	1.01 fold enrichment (6-mer frequency, TF over GST control)
TCACAT	1.21 fold enrichment (6-mer frequency, TF over GST control)
TCAATG	1.03 fold enrichment (6-mer frequency, TF over GST control)
ACCACT	1.23 fold enrichment (6-mer frequency, TF over GST control)
TTGTTG	1.15 fold enrichment (6-mer frequency, TF over GST control)
CCTAGA	1.12 fold enrichment (6-mer frequency, TF over GST control)
ACCTTG	1.29 fold enrichment (6-mer frequency, TF over GST control)
AACGGC	1.12 fold enrichment (6-mer frequency, TF over GST control)
TCATGC	1.18 fold enrichment (6-mer frequency, TF over GST control)
AAACGG	1.28 fold enrichment (6-mer frequency, TF over GST control)

Sequence	binding signal
CCTGTA	1.09 fold enrichment (6-mer frequency, TF over GST control)
TACAGG	1.15 fold enrichment (6-mer frequency, TF over GST control)
ACCGCC	1.33 fold enrichment (6-mer frequency, TF over GST control)
ATCACA	1.15 fold enrichment (6-mer frequency, TF over GST control)
CCTACC	1.1 fold enrichment (6-mer frequency, TF over GST control)
TGCTGA	1.09 fold enrichment (6-mer frequency, TF over GST control)
TGCAAT	1.24 fold enrichment (6-mer frequency, TF over GST control)
TGTATA	1.02 fold enrichment (6-mer frequency, TF over GST control)
GGCTTA	1.14 fold enrichment (6-mer frequency, TF over GST control)
AAAGGG	1.25 fold enrichment (6-mer frequency, TF over GST control)
GCCTCC	1.24 fold enrichment (6-mer frequency, TF over GST control)
GATATC	1.59 fold enrichment (6-mer frequency, TF over GST control)
TACCCA	1.18 fold enrichment (6-mer frequency, TF over GST control)
CTGACC	1.51 fold enrichment (6-mer frequency, TF over GST control)
CCATCA	1.28 fold enrichment (6-mer frequency, TF over GST control)
TACGTC	1.02 fold enrichment (6-mer frequency, TF over GST control)
ATACGT	1.1 fold enrichment (6-mer frequency, TF over GST control)
GGATAT	1.78 fold enrichment (6-mer frequency, TF over GST control)
GGTCTA	1.01 fold enrichment (6-mer frequency, TF over GST control)
